Experimental findings from PubChem BioAssay (NCI) are described below.

Assay [1] can be described thus: NCI Yeast Anticancer Drug Screen. Data for the rad50 strain (AID 155).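 Further: 0% = growth of vehicle-only cultures of the same strain.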 Particulars: S. cerevisiae rad50 strain growth inhibition; at 50.0 µM; stronger effect = higher value. The method, boiled down:
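Readout: growth inhibition relative to vehicle-treated cultures. Compound exposure was carried out in a genetically defined yeast strain deficient in DNA damage repair.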

Assay [2] is described as follows: NCI Yeast Anticancer Drug Screen. Data for the mec2-1 strain (AID 157). Conditions: S. cerevisiae mec2-1 strain, at 50.0 µM, stronger effect = higher value. The method, boiled down: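 Test agents were screened against the mec2-1 yeast strain, with defined DNA repair or cell cycle alteration. Growth was scored as inhibition against vehicle-only controls.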
Assay [3] in a line: NCI Yeast Anticancer Drug Screen. Data for the sgs1 mgt1 strain (AID 161).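 Further: 0% = growth of cultures given vehicle only.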 Particulars: S. cerevisiae sgs1 mgt1 strain, at 50.0 µM, stronger effect = higher value. The method in brief:
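Inhibition of yeast growth, normalised to vehicle-treated controls, is reported for a strain bearing genetic alterations in DNA damage repair.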

Assay [4] can be described thus: NCI Yeast Anticancer Drug Screen. Data for the cln2 rad14 strain (AID 165).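 Further: 0% = growth equal to vehicle treated cultures.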 Particulars: S. cerevisiae cln2 rad14 strain, at 50.0 µM, stronger effect = higher value. The method in brief:
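Growth of compound-exposed yeast (cln2 rad14 genotype) measured and expressed as inhibition relative to vehicle.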

Assay [5] in a line: NCI Yeast Anticancer Drug Screen. Data for the bub3 strain (AID 167). Particulars: S. cerevisiae bub3 mutant strain, at 50.0 µM, stronger effect = higher value. The method, boiled down: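 Readout: yeast growth inhibition, expressed relative to vehicle-only wells. The test organism is a mutant strain from a panel with lesions in DNA repair or checkpoint genes.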
Assay [6] is described as follows: NCI Yeast Anticancer Drug Screen. Data for the mlh1 rad18 strain (AID 175). Conditions: S. cerevisiae mlh1 rad18 strain growth inhibition; at 50.0 µM; stronger effect = higher value. The method, boiled down: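 In this whole-cell yeast screen, a strain with altered DNA damage repair is challenged with compound, and its growth is measured against matched vehicle-treated controls.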

About 79,000 compounds went through this panel and 15% of them were active in at least one assay; those are over-represented in the sample as a whole. Values without a mark were called inactive. Calls of active or inactive are those of the source. No stated cut-off is given here; in the data, active means growth inhibition above about 70%; inactive means the rest.

`CO/C(N)=C(\C#N)N=Cc1cccs1`: the growth inhibition in assay [1] is 3.95%; in assay [2], 4.6%; in assay [3], 11.4%; in assay [4], 5.1%; in assay [5], -8.4%; in assay [6], 9.9%.
Take `O=[N+]([O-])c1cc(C=NCCCCCCN=Cc2ccc(Cl)c([N+](=O)[O-])c2)ccc1Cl`: the growth inhibition is 6.9% in assay [1]; -3.85% in assay [2]; -9.75% in assay [3]; -19.3% in assay [4]; 4.35% in assay [5]; -0.9% in assay [6].
For the molecule `CCN1C(=O)NC(C)(c2ccccc2)C1=O` (stereo not given), the growth inhibition in assay [1] was -2.9%; in assay [2], 3.35%; in assay [3], -3.45%; in assay [4], -11.3%; in assay [5], 10.1%; in assay [6], 2.1%.
Consider `CNC1C(CO)OC(n2cnc3c(=O)[nH]cnc32)C1O` (stereo not given), for which the growth inhibition in assay [1] is 12.2%; in assay [2], -6.45%; in assay [3], -11.4%; in assay [4], -9.1%; in assay [5], -9.2%; in assay [6], 13.6%.
As to `COC(=O)c1ccccc1NC(=O)Nc1cc(Cl)ccc1OC`, the growth inhibition in assay [1] was 85.5% (active); in assay [2], 91.2% (active); in assay [3], 90.4% (active); in assay [4], 80.8% (active); in assay [5] it was 88.2% (active); in assay [6], 88.9% (active).
As to `O=C(NC(Cc1cccnc1)C(=O)O)c1ccccc1` (stereo not given), the growth inhibition in assay [1] was 2.85%; in assay [2], 11.4%; in assay [3], 8.55%; in assay [4] it was -16.4%; in assay [5], 12.9%; in assay [6], 7.65%.
Consider `Cn1c(-c2ccc(Br)cc2)cc2[nH]c(=S)nc(N)c2c1=O`, for which the growth inhibition is -16.8% in assay [1]; -23.9% in assay [2]; -14% in assay [3]; -12.3% in assay [4]; -7.75% in assay [5]; 2.5% in assay [6].
With `O=C(NCCCl)NCc1ccccc1`, the growth inhibition in assay [1] is -10.9%; in assay [2] it was 2.35%; in assay [3], 1.4%; in assay [4] it was -40.1%; in assay [5], -15.2%; in assay [6] it was -2%.
On to `NC1NC(=O)C(CCCOc2ccc([N+](=O)[O-])cc2)C(c2ccccc2)N1` (stereo not given), for which the growth inhibition is 3.55% in assay [1]; -11.8% in assay [2]; 6.6% in assay [3]; 2.35% in assay [4]; 21.8% in assay [5]; 10.4% in assay [6].
For the molecule `COC(=O)c1ccc(C(=O)OC)c(NC(=O)CC(=O)c2ccc([N+](=O)[O-])cc2)c1`, the growth inhibition in assay [1] was 46.2%; in assay [2], 18.9%; in assay [3], 51.4%; in assay [4], 9.55%; in assay [5], -0.5%; in assay [6], 34.8%.
As to `CN(C)CCCNc1ccc2ncn3c4ccc(O)cc4c(=O)c1c23`, the growth inhibition in assay [1] is -4.45%; in assay [2] it was -3.9%; in assay [3], -14.3%; in assay [4], -15.3%; in assay [5], 0.5%; in assay [6], 7.9%.
Turning to `O=C1[C@@H]2[C@@H](c3ccccc3)[C@]2(Cl)C(=O)[C@H]2[C@H](c3ccccc3)[C@@]12Cl`, the growth inhibition was 6.9% in assay [1]; 4.15% in assay [2]; 1.1% in assay [3]; 8.75% in assay [4]; 3.8% in assay [5]; 32.8% in assay [6].
As to `CCOc1cc([N+](=O)[O-])c(OCC)cc1Cl`, the growth inhibition was -24.6% in assay [1]; -53.5% in assay [2]; -19.9% in assay [3]; 11% in assay [4]; -17.6% in assay [5]; -29.6% in assay [6].
With `CC(C)CC1N=C(OCc2ccccc2)OC1=O` (stereo not given), the growth inhibition in assay [1] was -16.6%; in assay [2], -79.5%; in assay [3] it was -20.4%; in assay [4], -15.7%; in assay [5], 5.25%; in assay [6] it was -14.2%.
On to `Cc1cc(C)c(C2CC(O)C(CO)O2)cc1C` (stereo not given), for which the growth inhibition was -2% in assay [1]; -20.9% in assay [2]; -10.1% in assay [3]; 14.1% in assay [4]; -3.35% in assay [5]; 21.4% in assay [6].
`N#CCCC(C(=O)O)C(=O)CN1C(=O)c2ccccc2C1=O` (stereo not given): the growth inhibition in assay [1] is 5.15%; in assay [2] it was -7.95%; in assay [3] it was 0.4%; in assay [4] it was -7.75%; in assay [5] it was 0.4%; in assay [6], 7.6%.
In the case of `NC(=O)C1OC1(c1ccccc1)c1ccccc1` (stereo not given), the growth inhibition in assay [1] is 20.8%; in assay [2], 5.2%; in assay [3], 3.05%; in assay [4] it was -2.1%; in assay [5] it was 4.15%; in assay [6], 3.15%.
As for `O=C(c1ccccc1)C1CCC(C(=O)c2ccccc2)C1=O` (stereo not given), the growth inhibition in assay [1] was 15.8%; in assay [2], 14.3%; in assay [3], -8%; in assay [4] it was 17.9%; in assay [5] it was 7.3%; in assay [6], -17.2%.
Take `CC(C(=O)O)[C@H]1CC[C@H]2[C@@H]3CCC4=CC(=O)CC[C@]4(C)[C@H]3CC[C@]12C` (stereo not given in full): the growth inhibition in assay [1] is -3.5%; in assay [2], -5.7%; in assay [3] it was 7.15%; in assay [4] it was -46.9%; in assay [5], 2.5%; in assay [6], -10.2%.
For `Cn1c(=O)c2ccccc2c2cc([N+](=O)[O-])ccc21`, the growth inhibition in assay [1] is -11.8%; in assay [2], -5.05%; in assay [3], -18.5%; in assay [4], 1.1%; in assay [5], 12.7%; in assay [6], -4.2%.
